TDP1 inh: TDP1 (human) enzyme inhibition | Q9NUW8 | recombinant TDP1, AlphaScreen DNA substrate cleavage | Potency, µM (highest dose often 130 µM), for inactives: at the top dose activity change, negative = inhibition, hits mostly inhibitors | 350,000 tested, 0.28% active | AID 485290; further: potency means the concentration at half of the fitted maximal effect; on the % scale 0 is the no-effect control and ±100 the full control effect; nearly all actives have a fitted effect of over 40% in size
Target sequence (Q9NUW8 whole entry, looked up): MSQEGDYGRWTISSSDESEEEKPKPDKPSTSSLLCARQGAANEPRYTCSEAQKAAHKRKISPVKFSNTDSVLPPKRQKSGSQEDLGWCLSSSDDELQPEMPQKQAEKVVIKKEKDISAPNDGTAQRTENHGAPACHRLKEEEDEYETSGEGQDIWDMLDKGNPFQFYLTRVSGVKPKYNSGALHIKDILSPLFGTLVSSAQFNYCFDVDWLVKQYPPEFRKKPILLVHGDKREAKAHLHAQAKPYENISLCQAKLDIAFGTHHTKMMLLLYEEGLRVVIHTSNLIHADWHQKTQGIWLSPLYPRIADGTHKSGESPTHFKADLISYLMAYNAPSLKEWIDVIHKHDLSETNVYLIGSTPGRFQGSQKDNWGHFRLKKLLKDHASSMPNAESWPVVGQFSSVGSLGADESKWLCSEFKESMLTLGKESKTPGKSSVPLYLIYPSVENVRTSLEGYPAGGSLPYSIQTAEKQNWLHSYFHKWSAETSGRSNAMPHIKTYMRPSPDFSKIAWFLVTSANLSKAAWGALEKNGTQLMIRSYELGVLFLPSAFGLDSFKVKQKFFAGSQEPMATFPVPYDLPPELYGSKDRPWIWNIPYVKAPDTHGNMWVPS
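Signal: AlphaScreen proximity between streptavidin donor and anti-FITC acceptor beads on intact substrate. Reaction: Tdp1 1 nM, substrate 15 nM final, 5 min RT after 15 min compound preincubation.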
HepG2 viability: counter-screen for TGF-b inhibitors: cytotoxicity in HepG2 cells; HepG2 CAGA-GFP viability, ATP luminescence, 18 h; Potency, µM (series often up to 46.1 µM), inactives show top-dose activity change, negative = cytotoxicity, usual class: cytotoxic; 410,000 tested, 0.76% active; further: potency means the concentration at half of the fitted maximal effect
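HepG2 CAGA-GFP cells (1000/well, DMEM with 1% FBS) received compound, then TGF-beta at 500 pg/mL final, and were incubated 18 hours at 37 degrees C. Viability was read by CellTiter-Glo luminescence. Media-only wells were set as complete cell-killing and DMSO as no toxicity.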
DT40 TDP1 CPT: growth inhibition of DT40 Tdp1-/-;hTDP1 cells with camptothecin (screen for TDP1 inhibitors) | 420,000 tested, 12% active | AID 686979 | Potency, µM (top dose mostly 46.2 µM), for the others: top-dose activity change, negative = growth inhibition, usual class: inhibitors | chicken DT40 Tdp1-/-;hTDP1 cells + 20 nM CPT, ATP luminescence, 48 h; further: potency means the concentration at half of the fitted maximal effect; on the % scale 0 is the no-effect control and ±100 the full control effect; nearly all actives have a fitted effect of over 55% in size
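Chicken DT40 Tdp1-/- cells stably complemented with human TDP1 were seeded at 400 cells/well in medium containing 20 nM camptothecin, exposed to pin-transferred compounds, and grown at 37 °C for at least 48 hr. Viability was read as ATP luminescence.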
TGFb inhibitor: TGF-b pathway inhibition; HepG2 CAGA-GFP TGF-b/SMAD3 reporter, GFP fluorescence, 18 h; TGF-beta stimulated, 500 pg/mL final; Potency, µM (titrated, usually from 46.1 µM), for inactives: at the highest dose activity, negative = inhibition, most hits filed as inhibitors; 410,000 tested, 1.2% active; further: potency means the concentration at half of the fitted maximal effect; on the % scale 0 is the no-effect control and ±100 the full control effect; nearly all actives have a fitted effect of over 65% in size
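HEPG2 CAGA-GFP reporter cells (1000/well, DMEM with 1% FBS) received compounds, then recombinant TGF-beta at 500 pg/mL final for 18 hours at 37 degrees C. Per-cell GFP summed per well was normalised to unstimulated and stimulated DMSO controls before curve fitting.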
TDP1 cell noCPT: qHTS for Inhibitors of human tyrosyl-DNA phosphodiesterase 1 (TDP1): qHTS in cells in absence of CPT | Potency, µM (titrated, usually from 46.2 µM), for the others: at the top dose activity change, negative = growth inhibition, most hits filed as inhibitors | 420,000 tested, 15% active | AID 686978, 2013 | DT40 Tdp1-/- hTDP1 cells, no CPT, ATP luminescence, 48 h; further: potency means the concentration at half of the fitted maximal effect; on the % scale 0 is the no-effect control and ±100 the full control effect; nearly all actives have a fitted effect of over 55% in size
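Luminescent ATP content (CellTiter-Glo) served as the growth readout. Knockout chicken DT40 cells expressing human TDP1 were exposed to compounds without camptothecin for a minimum 48 hr at 37 °C.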
IL1B secr inh: inflammasome signaling inhibition, IL-1 beta readout. THP-1 LPS/ATP IL-1B secretion, AlphaLISA, 16 h; stronger effect = lower value. activity change, % at 57.5 µM. 360,000 tested, 4.7% active. AID 743279; in the data active means activity change below about -50%; inconclusive means mostly about -30% to -49%; further: on the % scale 0 is the no-effect control and ±100 the full control effect
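THP-1 cells pretreated 1 hr with compounds (up to 57.5 uM final), then stimulated with LPS (250 ng/mL final) plus ATP (1.25 mM final); secreted IL-1B measured by AlphaLISA after 16 hr, decreased signal indicating inhibition.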
* marks the source's active call; other numbers are inactive results; i = inactive; ? = inconclusive; nt = no result shown; [ ] = remark or other dose. In the library only some 19% were active in any assay of this set; here they are far more common. Unless noted, the call rests on the fitted dose curve; in most records, active means well fitted curve in the direction sought with a large enough effect; inconclusive means small, poorly fitted or top-dose-only effect, or another doubt; inactive means no such curve, though single readings can be large; an effect the other way counts as inactive or inconclusive.

SMILES	TDP1 inh	HepG2 viability	DT40 TDP1 CPT	TGFb inhibitor	TDP1 cell noCPT	IL1B secr inh
COc1ccc2c(c1)-c1nc(NC(=O)c3cc(OC)c(OC)c(OC)c3)sc1CC2	8%	-4%	?	-3%	18µM*	nt
COC(=O)c1cccc(Nc2c(-c3cc(Br)ccc3O)nc3nc[nH]n23)c1	1%	-7%	?	-14%	?	nt
Fc1cccc2sc(Nc3nc4c(F)cccc4s3)nc12	5%	-27%	?	-8%	13µM*	17
CC(C)NS(=O)(=O)c1ccc(CCC(=O)NCc2ccncc2)cc1	0%	18%	9%	-1%	3%	14
Cc1ccc(NC(=O)CCc2ccccc2)cc1S(=O)(=O)N1CCOCC1	-2%	-2%	-29%	-10%	?	29
CCOCCCN(C(=O)Cn1nnc(-c2ccc(C)o2)n1)C(C(=O)NC1CCCC1)c1ccco1 (centres undefined)	nt	-9%	4%	-7%	-8%	-13
COCCN1CCN(Cc2cn(C)nc2-c2ccc(Oc3ccccc3)cc2)CC1	nt	-10%	?	19%	1%	?
CCOC1=C2CN(S(=O)(=O)c3ccc(C)cc3)C(c3cccc(Cl)c3)CC2N(S(=O)(=O)c2ccc(C)cc2)C(c2ccncc2)C1 (centres undefined)	nt	nt	15µM*	nt	16µM*	6
OCC1CCCN(c2nc(CN3CCCCC3)nc3scc(-c4ccccc4)c23)C1 (centres undefined)	-3%	-34%	15µM*	-11%	?	-6
CCOC(=O)N1CCN(Cc2cn[nH]c2-c2cccc3ccccc23)CC1	3%	-7%	-27%	-2%	?	-15
COc1ccc(N2CCN(C(=O)CCS(=O)(=O)c3ccc4c(c3)CCN4C(=O)C3CC3)CC2)cc1	3%	-3%	?	-10%	?	-6
CC[C@H]1CCCCc2ccccc2[C@@H](C(=O)C[C@@H](O)CC(C)=O)OC1=O	0%	6%	15µM*	-13%	?	36
COc1cccc([C@@H]2Oc3ccc(Br)cc3C(=O)[C@H]2OC(=O)NCc2ccco2)c1	2%	nt	nt	nt	nt	nt
CCN(CC(=O)NCc1ccc(Cl)cc1)C(=O)c1ccc(S(=O)(=O)NCc2ccco2)cc1	3%	1%	?	-19%	?	i
S=c1[nH]nc(-c2ccc(Cl)cc2)n1/N=C/C=C/c1ccco1	5%	-26%	?	-12%	21µM*	12
O=C(NCc1cccnc1)c1ccc(N2CCOCC2)c([N+](=O)[O-])c1	5%	-3%	?	-14%	16µM*	47
COc1ccccc1N1CCN(CCCCNS(=O)(=O)c2cccc3c(N(C)C)cccc23)CC1	14%[56.1 µM]	nt	nt	nt	nt	nt
CCCC[C@@H]1C[C@H]1[C@@H](NC(=O)c1cccs1)c1ccc(Cl)cc1	3%	-33%	29µM*	?	15µM*	-19
O=C(NCc1ccccc1)C1Cc2c(-c3cccc(F)c3)ccnc2O1 (centres undefined)	nt	-12%	0.92µM*	?	0.92µM*	74
CCOC(=O)c1c(C)[nH]c(C(=O)OCC(=O)NCc2ccccc2)c1C	0%	-32%	?	-9%	?	3
O=[N+]([O-])c1ccc(N/N=C/c2ccc(O)c(O)c2O)c(S(=O)(=O)N2CCOCC2)c1	8%	-28%	4.1µM*	?	?	5
Cc1cc(Cl)c(S(=O)(=O)N2CCN(c3ccc(F)cc3)CC2)cc1OCC(=O)NC1CCCCC1	5%	-36%	12µM*	-18%	8.2µM*	-75*
COc1ccccc1N1CCN(C(=O)CCNS(=O)(=O)c2ccc3c(c2)CCN3C(=O)C2CC2)CC1	0%	-28%	16µM*	-16%	23µM*	nt
O=S(=O)(c1ccc(F)cc1)N1CCC(Oc2cccc(C(F)(F)F)c2)CC1	-2%	-19%	?	-10%	?	nt
O=C(Nc1nnc(N2CCCCCC2)s1)Nc1ccccc1C(F)(F)F	-3%	-12%	-5%	nt	-30%	nt
SMILES	TDP1 inh	HepG2 viability	DT40 TDP1 CPT	TGFb inhibitor	TDP1 cell noCPT	IL1B secr inh
CC(O)CNc1nc2sc3c(c2c(=O)n1CCc1ccccc1)CCCCC3 (centres undefined)	8%	-39%	23µM*	?	16µM*	-82*
C=CC[C@@H](CC(=O)N(CCO)Cc1ccccc1)C(=O)N[C@H](COC(=O)[C@@H](CC=C)Cc1ccc(F)cc1)C(C)(C)C	2%	-9%	21µM*	?	13µM*	-83*
CCCCCCOc1ccc(CC(=O)O)cc1	nt	nt	0%	nt	0%	nt
COc1ccccc1CNc1nccn(-c2ccccc2)c1=O	4%	-1%	?	0%	?	nt
COC(=O)[C@@H]1CCCN1Cc1ccc2c(c1)CN(Cc1coc3ccc(C)cc3c1=O)CCO2	nt	nt	-1%[9.04 µM]	nt	?	nt
COc1ccc(NC(=O)C[C@H]2C(=O)N(c3ccc(Br)cc3)C[C@@H]2c2ccc(OC)cc2)cc1	nt	-24%	?	-1%	21µM*	-27
OC(COc1ccc(OCC(O)CN2CCN(Cc3ccccc3)CC2)cc1)CN1CCN(Cc2ccccc2)CC1 (centres undefined)	nt	29%	?	-2%	?	?
COc1ccccc1NC(=O)C1CCN(S(=O)(=O)c2ccc3c(c2)NC(=O)C(C)S3)CC1 (centres undefined)	4%	-39%	?	?	?	-16
C=C1C[C@H](OC(=O)C(C)(O)CCl)C2C(=C)C(=O)O[C@@H]2C2C1C[C@H](O)[C@]2(O)CCl (some centres undefined)	7%	nt	1.5µM*	nt	0.82µM*	nt
CCc1c(C)sc(NC(=O)c2cc3nc(-c4ccc(OC)cc4)cc(C(F)(F)F)n3n2)c1C(=O)OC	1%[12.3 µM]	1%	5%	-1%	-3%	nt
Cc1ccc(S(=O)(=O)N(CC(=O)Nc2ccccc2C(=O)O)c2ccccc2C)cc1	4%	-14%	1%	0%	?	45
Cc1cccc(-c2nc(CN3CCCC(C(=O)NC4CCCCC4)C3)c(C)o2)c1 (centres undefined)	5%	-19%	21µM*	?	21µM*	-6
COc1ccc(S(=O)(=O)N(C)C[C@H]2OCc3cnnn3CCCC(=O)N([C@H](C)CO)C[C@@H]2C)cc1	nt	-18%	-7%	14%	-24%	-6
COc1ccc(/C=N\NC(=O)c2sccc2C)cc1Cn1nc(C)cc1C	4%	-9%	7.3µM*	-3%	?	-13
CCOC(=O)c1cc2c(=O)n3ccccc3nc2n(C)c1=NC(=O)c1c(-c2ccccc2Cl)noc1C	9%	0%	-14%	0%	-3%	nt
CCC12CSc3nc(Cl)ccc3N1C(=O)C(=O)N2C (centres undefined)	3%	-40%	-11%	-3%	-23%	40
CC(CCc1ccccc1)NC(=O)COC(=O)c1cc(NS(=O)(=O)c2ccc(Cl)c([N+](=O)[O-])c2)ccc1O (centres undefined)	8%	-52%	?	?	?	-98*
COC1C(CO)OC(n2c3c(Cl)cccc3c3c4c(c5c6cccc(Cl)c6[nH]c5c32)C(=O)NC4=O)C(O)C1O (centres undefined)	nt	-46%	0.52µM*	?	2.6µM*	-63*

Screens deposited in PubChem BioAssay by National Center for Advancing Translational Sciences (NCATS).
